The record followed here is ChEMBL document CHEMBL4513216, “Probing the Open Global Health Chemical Diversity Library for Multistage-Active Starting Points for Next-Generation Antimalarials” (ACS Infect Dis, 2020).

The campaign covered roughly 69,000 compounds. About 8,600 (12%) showed an effect of 50% or more. This excerpt belongs to a sample that is enriched for strong results.

This experiment concerns Plasmodium berghei. As to the kind of experiment: Screen against P. berghei liver stage (PbLuc), transformed with Luciferase, at 10uM. Type of experiment: functional, HepG2. The following applies: tested at 10 uM.
As for `Cc1nc(CN2CC3(CCN(c4ncc(F)cn4)C3)CC2=O)cs1` (stereo not drawn), the INHIBITION was -30%. In the case of `Fc1ccccc1Cc1noc(CN2CCC(C3CCCCC3)C2)n1` (stereo not drawn) it was 49.9%; in that of `CC(=O)N1CCc2nc(-c3ccc(F)cc3)nc(NC(C)C)c2CC1`, 64.7%; in that of `COc1ccc2c(c1)CCCN(CC(=O)NCC1CCCO1)C2` (stereo not drawn), 39.6%. In the case of `Cc1nn(C)c(N2CCOCC2)c1CNC1CCc2ccccc21` (stereo not drawn) it was 7.08%. Consider `O=C(c1ccccn1)N1C[C@H]2CC[C@@H](C1)N(C(=O)Cc1cccs1)C2`, for which the INHIBITION is 4.13%. The figure for `Cc1ccc2cc(C(=O)N3CCN(C(=O)c4ccoc4)CC3)[nH]c2c1` is 24.8%. In the case of `CC(C)(C)n1ncc2c(=O)n(CC(=O)NCc3ccccc3Cl)cnc21` it was 71.4%. The figure for `Cc1cnc(N2CCC3(CCCCN3C)C2)nc1` (stereo not drawn) is -38.1%; for `Cc1nn(C)c(N(C)C)c1CNCc1cccc(Cn2cncn2)c1` it is -17.6%. Regarding `Cc1ccc(C(=O)N2CCC3(CCC(=O)N(CCCO)C3)CC2)c(O)c1`, the INHIBITION is -45%.

For the molecule `CCc1nc(C2CCCN2C(=O)c2ccc3c(c2)nnn3CC)no1` (stereo not drawn), the INHIBITION is 2.61%. Take `Cc1ccc(C(=O)N2CCOCC3(CCN(C4CCOCC4)C3)C2)o1` (stereo not drawn): the INHIBITION is reported as 14.1%. The figure for `C=C(C)CN(CC)C(=O)Nc1ccccc1CN(C)C(C)=O` is 28.7%.

On to `CN(C1CCc2ccccc2C1)S(C)(=O)=O` (stereo not drawn), for which the INHIBITION is 53.5%. As for `Cc1cc(C(F)(F)F)nc(N2CCN(Cc3nccn3C)CC2)n1`, the INHIBITION came to 74%. Consider `CC(=O)N1CCCCC1c1nc2c(c(NC3CCCC3)n1)CN(C)CC2` (stereo not drawn), for which the INHIBITION worked out at 38.2%. In the case of `COc1ccc(C2CCCN2c2ccc(C#N)cn2)c(OC)c1` (stereo not drawn) it was 37.7%; in that of `OC1(Cn2ccc3ncccc32)CCN(Cc2cc(F)cc(F)c2)CC1`, 54.4%; in that of `CCOc1cccc(C2CC(=O)NCc3nc(N4CCCC4)sc32)c1` (stereo not drawn), 56.5%.

In the case of `CCCc1nnc2sc(C3CCN(CCOC)CC3)nn12`, the INHIBITION is reported as 31.2%. For `CS(=O)(=O)NCc1nnc2n1CCN(Cc1cccnc1)C2`, the INHIBITION was 45.1%. On to `CN(Cc1nccs1)C1CCN(c2ncccn2)CC1`, for which the INHIBITION was determined as 21.5%. In the case of `CCCNC(=O)Nc1cc2c(cc1SC)OCCO2` it was 8.47%; in that of `CCc1cnc(N)nc1N[C@@H](C)c1ncccc1C`, 3.96%; in that of `CN1CCN(Cc2ccncc2)C(=O)C12CCN(Cc1ccsc1)CC2`, 1.34%. For the molecule `CN(C)c1cccc(CNC(=O)Nc2ccc3[nH]nnc3c2)n1`, the INHIBITION came out at -4.13%.

As to `O=C([C@@H]1CC[C@@H]2[C@@H](CCN2Cc2cccs2)O1)N1CCCCO1`, the INHIBITION amounted to -75.3%. The figure for `COc1cc(C#N)ccc1OCC(=O)NS(=O)(=O)c1ccccc1` is 50.6%. In the case of `CC(C)CC(=O)N[C@H](C)c1c(-c2ccc(Cl)cc2)noc1C(=O)O`, the INHIBITION came out at 7.5%. In the case of `CCn1ccc(NC(=O)CN2C(=O)CC(C)(C)c3ccccc32)n1` it was -34.9%. On to `CC(C)(C)C(=O)N1CC(=O)N(Cc2ccco2)CC(O)C1` (stereo not drawn), for which the INHIBITION worked out at 40.4%. The figure for `Cc1ccc(C)c(-c2[nH]c3ccccc3c2C(=O)O)c1` is 13.5%; for `O=C(Cn1ccc2ccc(F)cc21)NCc1ccc(C(=O)O)cc1` it is 6%. `CN1CCCC[C@@H]2[C@H]1[C@@H](c1ccccc1)CCN2C(=O)c1ccncc1`: the INHIBITION worked out at -4.51%. The figure for `CN(Cc1ccco1)C(=O)C1=NN(C)C(=O)CC1` is -14.3%; for `O=C(NCc1cncc2c1CCN(C1CCOCC1)C2)c1ccno1` it is 34.5%.

Turning to `CCN(CC)c1ncc(Cl)c(C(=O)NC2CCc3nccn3C2)n1` (stereo not drawn), the INHIBITION was found to be 76.7%.

Turning to `NC(=O)[C@H]1CCCN(c2nccc(-c3c[nH]nc3-c3cccnc3)n2)C1`, the INHIBITION came to 54.5%. In the case of `CCn1nc(C)c(-c2cncn2CCN(C)C2CCCC2)c1C`, the INHIBITION is on record as 27.6%.

Regarding `Cc1cc(CNC(=O)NCCC(=O)N2CCCc3ccccc32)no1`, the INHIBITION is 17.1%. The figure for `CN(C)C(=O)CN1C(=O)[C@@H]2CC[C@H]1CN(Cc1ccccc1C#N)C2` is 23.9%; for `CCc1ccc(CN(C/C=C/c2ccccc2)CCOC)nc1` it is 52.9%; for `CCCc1nn(Cc2csc(C(C)C)n2)c(=O)o1` it is 29.4%. With `COCCN1CCC(CN(CC2CCCO2)C(=O)CCNC(C)=O)CC1` (stereo not drawn), the INHIBITION came out at -14.9%. In the case of `Cc1csc(C(Cc2ccsc2)NC(=O)Cn2cccnc2=O)n1` (stereo not drawn) it was 34%.

In the case of `Cc1cc(C2CCCN2CC(=O)N(CCC#N)c2ccccc2F)on1` (stereo not drawn), the INHIBITION is 26.8%. The figure for `Cc1ncsc1CN1C[C@@H]2CC[C@H]1CN(Cc1ccccc1)C2` is 15.5%; for `CCN(Cc1ccc2c(c1)OCO2)C(=O)c1cccnc1O` it is -35.5%; for `O=C1CN(C(=O)C2CCCCC2)CC(O)CN1Cc1ccc(Cl)cc1` (stereo not drawn) it is -0.473%. In the case of `CSCc1noc(CNC(=O)C2CCN(C3CCCCC3)CC2)n1` it was 53.9%; in that of `CC(C)c1nn(C)c(N2CCOCC2)c1CNCCC(=O)N(C)C`, 24.95%; in that of `COc1ccc(S(=O)(=O)N[C@H]2CN(C(C)=O)C[C@@H]2C(C)C)cc1F`, 17.7%. Take `Cn1ccc(CN2CCCC23CCN(Cc2nccn2C)CC3)n1`: the INHIBITION is on record as 27.6%. In the case of `CN1[C@@H]2CC[C@H]1CN(C(=O)c1sccc1S(N)(=O)=O)CC2` it was 8.74%; in that of `Cn1c(N2CCOCC2)nc2cc(C(=O)N[C@@H]3CC[C@@H](N)C3)ccc21`, 33.4%.

For the molecule `Cc1nc(-c2cccc(Cl)c2)n(CC(=O)NCC2CCCO2)c(=O)c1C` (stereo not drawn), the INHIBITION is 13.8%.

In the case of `O=C(CCC(=O)Nc1nnc(C(F)(F)F)s1)NCC1CCCO1` (stereo not drawn), the INHIBITION was 0.207%. Turning to `Cc1ncc(C)c(N2Cc3cnn(Cc4ccc(F)cc4)c3C2)n1`, the INHIBITION is reported as 32.5%. `CCc1nc(C)c(C(=O)NCCNc2ncccc2C#N)s1`: the INHIBITION amounted to 2.3%. Consider `Cc1nc(CCC(=O)NC2CCC2)cc(C2CCNCC2)n1`, for which the INHIBITION is recorded as 33.5%. As to `CCCNC(=O)C(C)n1nc(-c2ccc(C)o2)cc(N)c1=O` (stereo not drawn), the INHIBITION turned out to be 31.6%. As for `CSC(C)Cc1c(-c2ccccc2)ncn1CCCNc1cccnc1` (stereo not drawn), the INHIBITION amounted to 82.5%. Consider `CCCS(=O)(=O)N1CCN(c2cc(-n3nc(C)cc3C)nc(C)n2)CC1`, for which the INHIBITION is 0.139%. In the case of `Cc1cc(N(C)C)nc(N2CCn3c(nnc3C(C)C)C2)n1` it was 52.2%; in that of `O=C(NCC1CCCO1)c1csc(Cc2ccccc2)n1` (stereo not drawn), -87.7%; in that of `Cc1cc(-c2cc(S(=O)(=O)N3C[C@H](C4CC4)[C@@H](N)C3)c(C)s2)on1`, 45.3%.

Regarding `NC(=O)C1CN(c2ccc(F)cc2)CCN1` (stereo not drawn), the INHIBITION is recorded as 25.8%. The figure for `CC(C)[C@@H]1CN(C(=O)NCCc2ccccc2)C[C@H]1NS(=O)(=O)N(C)C` is 41.3%. `NC(=O)CC1CCCN(c2cncc(SCc3ccccc3)n2)C1` (stereo not drawn): the INHIBITION came to -13.7%. On to `CC(=O)N1CCC2(CCN(C(=O)c3ccc(C)c(C(F)(F)F)c3)CC2)C1`, for which the INHIBITION is given as 16.5%. The figure for `CCN1CC2(CCC1=O)CCN(C(=O)c1cn3cccnc3n1)CC2` is -13.6%; for `COc1cc(N2C[C@@H]3COC[C@]3(COCc3ccccn3)C2)ncn1` it is 68.4%. In the case of `Cc1nnsc1C(=O)NCc1nn(C2CCCC2)c2c1CCCC2` it was 49.4%; in that of `CS(=O)(=O)N1CC[C@@H]2[C@@H]1CCN2Cc1ccc2c(c1)OCO2`, 7.5%. Consider `N#Cc1cnc2ccccc2c1N1CCC(C(=O)O)CC1`, for which the INHIBITION is 35.7%. The figure for `CN(C)C(=O)N1CC2(CCOCC2)c2cc(NC(=O)CCO)ccc21` is 45.2%.

`COCCOc1ccnc(-c2noc([C@@H]3CCCN3CC(C)C)n2)c1`: the INHIBITION worked out at -15.6%. Regarding `NCC(=O)N1CCCC(c2cncc(Nc3ncccn3)n2)C1` (stereo not drawn), the INHIBITION worked out at 51.7%.

As to `CC(=O)NCCNc1nc(C2CCCC2)nc2c1cnn2C`, the INHIBITION was 5.23%. Take `COc1ccc(N(C(=O)c2ccccn2)C(C)C)cc1F`: the INHIBITION amounted to 50.8%.

For `O=S(=O)(Cc1ccccc1)CC(O)Cn1cccn1` (stereo not drawn), the INHIBITION is on record as 34%. For the molecule `O=C(Nc1cnn(CCN2CCOCC2)c1)c1ccccc1Cl`, the INHIBITION is reported as -13.4%. In the case of `C[C@H]1CN(C(=O)c2cccc(F)c2Cl)CCN1S(C)(=O)=O` it was 61.1%; in that of `Cc1ccc2c(c1)CCC2NCc1c(C)nn(CCO)c1C` (stereo not drawn), -40.4%.

Take `Cc1nc(C2CCCN2CCCc2nc3ccccc3o2)no1` (stereo not drawn): the INHIBITION is 21.6%. As to `COc1ccc(-c2cn(CCn3c(C)cc(C)nc3=O)nn2)cn1`, the INHIBITION amounted to 51.4%. As for `Cc1nc(NCc2cccc(F)c2)cc(C2CCNCC2)n1`, the INHIBITION was found to be 24.8%. Regarding `CCS(=O)(=O)N1CCN(C(C)(C)CO)CC1`, the INHIBITION is listed as 11%. In the case of `Cc1nnc(CN2CCCC(CCc3ccccc3C(F)(F)F)C2)o1` (stereo not drawn) it was 27.2%; in that of `COc1ccc(C(C)NCc2cccs2)cc1Cn1cccn1` (stereo not drawn), 10.6%; in that of `Cc1cccc(CN2C[C@@H]3CN(C(=O)C4CCOC4)C[C@@H]3C2=O)c1` (stereo partly drawn), 53%. With `CN(C)S(=O)(=O)N1CCC(C(O)c2ccc(Cl)cc2)CC1` (stereo not drawn), the INHIBITION is -9.8%. In the case of `CCOc1ccc(CN[C@@H]2COC[C@H]2c2ccc(F)cc2)cc1` it was -16%. As for `CC1=C(c2ccc(C(C)C)cc2)S(=O)(=O)N=C1N1CCc2ccccc21`, the INHIBITION came out at 49%. In the case of `Cc1ccc2c(n1)N(CCn1cccn1)CCN(C1CCOCC1)C2` it was -77.4%; in that of `CN1CCN(C)c2cc(NC(=O)c3cc[nH]n3)ccc2C1`, 43.1%; in that of `Cc1nn(C)c(C)c1OCC(=O)NCC(O)c1ccsc1` (stereo not drawn), 29.7%.

On to `Cn1c(CN2CCC(N3CCNC3=O)CC2)cc(=O)n(C)c1=O`, for which the INHIBITION was 29%.

With `NS(=O)(=O)CCN1CCN(c2ccccc2O)CC1`, the INHIBITION turned out to be -24.7%. For `CNc1cc(N2CCCC2CNCc2cnc(C)s2)ncn1` (stereo not drawn), the INHIBITION is 7.61%. The figure for `CC(C)c1nccc(CN2CCCC(O)(CN3CCCC3)C2)n1` (stereo not drawn) is 62%. For the molecule `Cc1nc2c(N3CCN(CCO)CC3)nc(N)nc2n1C`, the INHIBITION was 13.1%.

Take `Cc1nnsc1CN1C[C@@H]2CC[C@H]1CN(Cc1ccccn1)C2`: the INHIBITION was -15.3%. With `CC(C)(C)OC(=O)NCCc1csc(N2CCCC2)n1`, the INHIBITION amounted to 65.4%. In the case of `Cc1cc(C)cc(N2CC(c3nnc(N)s3)CC2=O)c1` (stereo not drawn) it was -11.4%; in that of `Cn1ccc(C(=O)N2CCC[C@]3(C[C@@H](OCc4ccccn4)CO3)C2)n1`, 40.9%; in that of `CS(=O)(=O)NC1CCN(C(=O)c2cnc(-c3cccnc3)nc2)CC1`, -32.8%.
